The list is not random: actives were taken first. Their share in the collection is about 4.1%.
TIM10 inh: growth inhibitors of TIM10 yeast strain. AID 463195. S. cerevisiae TIM10 strain growth, BacTiter-Glo luminescence, 24 h. inhibition, % at 10 µM. 330,000 tested, 1.4% active;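 active = inhibition of 40% or more at the single tested concentration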;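 note: wild-type TIM10 isogenic control strain grown at permissive 25 °C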
tim10-1 inh: inhibits growth of tim10-1 mutant yeast. S. cerevisiae tim10-1 ts strain growth, BacTiter-Glo, 24 h. inhibition, % at 20 µM. 330,000 tested, 2.2% active. AID 463190;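 active = inhibition of at least 40%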;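 note: mutant grown at 25 °C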
tim23-1 inh: growth inhibitors of tim23-1 mutant yeast. S. cerevisiae tim23-1 growth, BacTiter-Glo luminescence, 24 h. inhibition, % at 20 µM. 330,000 tested, 1.3% active. AID 463212;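 active = growth inhibition of the mutant yeast at or above 50%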;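 note: temperature-sensitive mutant grown at 25 °C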
NALP1 yeast inh: inhibitors of NALP1 inflammasome in yeast. S. cerevisiae NALP1/ASC/caspase-1 growth, X-gal OD620, 72 h. inhibition, % at 10 µM. 280,000 tested, 0.61% active; in the data active = inhibition mostly above about 24%, no sharp cut-off; inactive = mostly below about 32%
NALP3 yeast inh: inhibitors of NALP3 inflammasome in yeast; Yeast reconstituted NLRP3/ASC/caspase-1, beta-gal luminescence, 24 h; inhibition, % at 10 µM; 330,000 tested, 0.39% active;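 active = inhibition of 50% or more; inactive = inhibition below 50%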
PfHsp90 yeast 2: reduces growth (ATP signal) of yeast expressing P. falciparum Hsp90; S. cerevisiae expressing PfHsp90, BacTiter-Glo ATP, 48 h; yeast lacking PDR1 and PDR3 efflux regulators; inhibition, % at 9.4 µM; 310,000 tested, 0.32% active;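 active = every replicate shows inhibition above about 80%, whatever the replicate mean, limit read from the data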
tim23-1 conf: confirmation of tim23-1 mutant yeast growth inhibitors | S. cerevisiae tim23-1 growth, BacTiter-Glo luminescence, 24 h | shares compounds with tim23-1 inh | inhibition, % at 20 µM | 4,400 tested, 83% active;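 active = inhibition above about 39% in either of two replicate wells at 20 µM, limit read from the data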;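 note: temperature-sensitive tim23-1 mutant grown at 25 °C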
A number is an active result; . = inactive; / = no result shown.

SMILES	TIM10 inh	tim10-1 inh	tim23-1 inh	NALP1 yeast inh	NALP3 yeast inh	PfHsp90 yeast 2	tim23-1 conf
COc1ccccc1COc1ccc2c(C)c(CC(=O)O)c(=O)oc2c1C	.	.	.	.	.	.	/
CCCCC(=O)Nc1ccc(NC(=O)c2cccs2)cn1	.	.	51.4	/	.	.	42.5
COc1cc(C2c3[nH]c4ccccc4c3C[C@H]3C(=O)N(C4CC4)CC(=O)N23)ccc1OC(C)C (stereo not given in full)	.	.	.	.	.	.	/
CCOP(=O)(OCC)C(Nc1ccccc1)c1cc(OC)ccc1OC (stereo not given)	.	.	51.9	.	.	.	.
C/C(=N\Nc1ccc(Cl)cc1)c1ccncc1	.	.	54	.	.	.	.
O=C(Nc1cccc(C(=O)Nc2cccc(Br)c2)c1)c1ccccc1	.	.	.	.	.	.	/
CCOc1ccc(NCc2cccn2-c2nnc(N3CCC(C(=O)NCCCN4CC(C)CC(C)C4)CC3)s2)cc1 (stereo not given)	.	.	.	.	.	.	/
COc1ccc(/C=C(\C#N)C(=O)NC(C)c2ccccc2)cc1O (stereo not given)	.	.	56	.	.	.	44
O=C(C1CCN(C2CC(=O)N(c3ccc(Cl)cc3)C2=O)CC1)N1CCOCC1 (stereo not given)	.	.	.	.	.	.	/
O=C(c1ccc(-c2nc3ccccc3s2)s1)N1CCOCC1	.	.	53	.	.	/	44
CCN(CC)S(=O)(=O)c1csc(C(=O)NC2CCCCC2)c1	.	.	96.1	.	.	/	.
CC/C(=C(\c1ccccc1)c1ccc(OCCN(C)C)cc1)c1ccccc1	.	.	.	/	.	.	.
Cc1ccc(CNC(=O)CCSCc2ccc(C)cc2)cc1	.	.	.	.	.	.	/
N#Cc1ccsc1NC(=O)c1cccc([N+](=O)[O-])c1	.	.	.	.	.	.	/
CSc1ncccc1-c1nc2ccccc2[nH]1	.	.	.	.	.	.	/
Cc1ccc(C(=O)N/N=C/c2ccc(-c3ccc(Br)cc3[N+](=O)[O-])o2)o1	.	.	50	.	.	.	67
CN1CCN(C(=O)CCc2nnc3ccc(N4CCC5(CC4)OCCO5)nn23)CC1	.	.	.	.	.	.	/
COc1ccc(/C=C(\C#N)c2nc3ccccc3[nH]2)cc1O	.	.	51.4	.	.	.	42.5
CCC(=O)OCC(=O)[C@@]1(OC(=O)CC)[C@@H](C)C[C@H]2[C@@H]3CCC4=CC(=O)C=C[C@]4(C)[C@@]3(Cl)[C@@H](O)C[C@@]21C	.	.	54.9	/	.	.	40.0
CC1CCCc2sc3nc(NCc4ccco4)n4ncnc4c3c21 (stereo not given)	.	.	50	.	.	.	49
O=C(Nc1nc(-c2ccc3c(c2)OCO3)cs1)C1COc2ccccc2O1 (stereo not given)	.	.	.	/	.	.	/
Cc1ccc(C(=O)O/N=C2\CCCc3ccccc32)cc1	.	.	.	.	.	/	/
CCCOc1ccc(C(=O)NNC(=S)NC(=O)c2ccccc2)cc1	.	.	.	.	.	.	/
Cc1cccn2c(=O)nc(SCC(=O)NCCc3ccccc3)nc12	.	.	.	/	.	.	/
CC(C)C[C@@H](CN1C(=O)C(=O)NC[C@@H]1CC(C)C)NC(=O)Cc1ccccc1	.	.	.	/	.	.	/
SMILES	TIM10 inh	tim10-1 inh	tim23-1 inh	NALP1 yeast inh	NALP3 yeast inh	PfHsp90 yeast 2	tim23-1 conf
CC(=O)Nc1ccc(-c2c(C)cc3oc(=O)cc(-c4ccccc4)c3c2C)cc1	.	.	50	/	/	.	.
Cc1nn(-c2ccccc2)c(C)c1/C=N/NC(=O)c1cc(C23CC4CC(CC(C4)C2)C3)[nH]n1	.	.	53	.	.	.	47
Cc1ccc(NCC(=O)N/N=C\c2ccc([N+](=O)[O-])o2)cc1	.	.	55	.	.	.	41
Clc1ccc(Cn2cc(/C=N/n3cnnc3)c3ccccc32)c(Cl)c1	.	.	.	.	.	.	/
COc1cc(C2CC(c3cccs3)=NN2C(=O)CCl)ccc1OC(F)F (stereo not given)	.	.	56	.	.	.	44
CN(C)CC/C=C1/c2ccccc2Sc2c(O)cc(Cl)cc21	.	.	.	.	.	.	/
COc1cc(NC(=O)c2cc3sccc3n2C)cc(OC)c1	.	.	53	.	.	/	43
CC1CN(S(=O)(=O)c2csc(C(=O)Nc3ccccc3)c2)CC(C)O1 (stereo not given)	.	.	.	.	.	.	/
O=C(Nc1cc(-c2ccccc2)[nH]n1)c1ccccc1F	.	.	51	/	.	/	41
CCCn1nc(NC(=O)C2CCCO2)c2cc3cccc(C)c3nc21 (stereo not given)	.	.	51.6	/	.	.	43.5
CC(=O)Nc1ccc(NC(=O)CCCCCN2C(=O)c3ccccc3C2=O)cc1	.	.	.	.	.	.	/
O=C1NC(=S)SC1=C1CCCCCC1	.	.	50.3	.	.	.	69.3
CSc1ccc(/C=C(\C#N)C(=O)NC2CCCCC2)cc1	.	.	.	.	.	.	51
CCn1c(-c2ccccc2O)n[nH]c1=S	.	.	.	.	.	.	/
O=C(CNC(=O)C12CC3CC(CC(C3)C1)C2)OCc1ccc(F)cc1Cl	.	.	52	/	.	.	60
OC(COc1ccccc1F)CN1CCC(Cc2ccccc2)CC1 (stereo not given)	.	.	.	.	.	.	/
Cc1cc(C)nc(SCC(=O)c2cc3ccccc3oc2=O)n1	.	.	50.4	.	.	.	42.8
Cc1ccc(F)cc1NS(=O)(=O)c1ccc(Cl)s1	.	.	51	/	.	.	50
CCOC(=O)c1c(NC(=O)C2C3CCC(O3)C2C(=O)O)sc(C)c1-c1ccc(C)cc1 (stereo not given)	.	.	.	.	.	.	/
N#Cc1c(NC(=O)C2CC2)sc2c1CCCCC2	.	.	51.0	.	.	.	44.5
c1csc(CNc2ncnc3ccc(-c4ccc5c(c4)OCCO5)cc23)c1	.	.	57	/	.	.	45
OCC1(CCc2ccccc2)CCN(Cc2ccccc2Cl)CC1	.	.	.	.	.	.	/
O=C1c2ccccc2-c2nnc(-c3ccc(F)cc3)cc21	.	.	.	.	.	.	/
CCc1ccc2c(CN(C)Cc3ccccc3OC)cc(=O)oc2c1	.	.	.	.	.	.	/
O=C1NC(=O)c2cc([N+](=O)[O-])cc3cccc1c23	.	.	62.2	.	.	.	48.6
SMILES	TIM10 inh	tim10-1 inh	tim23-1 inh	NALP1 yeast inh	NALP3 yeast inh	PfHsp90 yeast 2	tim23-1 conf
COc1cccc(C2=NN(C(=O)c3ccco3)C(c3ccco3)C2)c1 (stereo not given)	.	.	51.8	.	.	.	41.4
COc1cc(OC)cc(-c2c(C#Cc3ccsc3)c3cc(-c4ccc5c(c4)OCCO5)ccc3n2C)c1	.	.	.	/	.	.	/
S=c1[nH]nc(-c2ccc(Cl)cc2)n1/N=C/c1ccco1	.	.	.	.	.	.	/
Oc1c(Br)cc(Br)cc1CNc1cnc2ccccc2c1	.	.	71.6	.	.	.	64.8
Nc1nonc1C(=O)N/N=C/c1cc(Br)ccc1O	.	.	52.2	.	.	.	55.9
N#Cc1c(-c2ccccc2)cc(-c2ccc(O)cc2)nc1N	.	.	54	.	.	.	57
Cc1c(NC(=O)COC(=O)c2ccc(Cl)nc2)c(=O)n(-c2ccccc2)n1C	.	.	.	/	.	.	/
Cc1ccc(Nc2nc(-c3sc(N)nc3C)cs2)cc1	.	.	65	.	.	.	63

Screens deposited in PubChem by several laboratories.
